Pf apPOL inh – Pf-apPOL DNA polymerase inhibition; inhibition, % at 10 µM; Recombinant Pf-apPOL, molecular beacon fluorescence, 1.5 h; hit rate 0.25% among 210,000
mHTT CaM bind – disrupts binding of mutant huntingtin to calmodulin; inhibition, % at 15 µM; hit rate 3.6% among 190,000; P42858; AID 1671202; AlphaScreen His-mHTT/GST-CaM binding, luminescence;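 further: 0% = both proteins with DMSO and 100% = one protein alone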
Target sequence (P42858 whole entry, looked up, stated change not applied): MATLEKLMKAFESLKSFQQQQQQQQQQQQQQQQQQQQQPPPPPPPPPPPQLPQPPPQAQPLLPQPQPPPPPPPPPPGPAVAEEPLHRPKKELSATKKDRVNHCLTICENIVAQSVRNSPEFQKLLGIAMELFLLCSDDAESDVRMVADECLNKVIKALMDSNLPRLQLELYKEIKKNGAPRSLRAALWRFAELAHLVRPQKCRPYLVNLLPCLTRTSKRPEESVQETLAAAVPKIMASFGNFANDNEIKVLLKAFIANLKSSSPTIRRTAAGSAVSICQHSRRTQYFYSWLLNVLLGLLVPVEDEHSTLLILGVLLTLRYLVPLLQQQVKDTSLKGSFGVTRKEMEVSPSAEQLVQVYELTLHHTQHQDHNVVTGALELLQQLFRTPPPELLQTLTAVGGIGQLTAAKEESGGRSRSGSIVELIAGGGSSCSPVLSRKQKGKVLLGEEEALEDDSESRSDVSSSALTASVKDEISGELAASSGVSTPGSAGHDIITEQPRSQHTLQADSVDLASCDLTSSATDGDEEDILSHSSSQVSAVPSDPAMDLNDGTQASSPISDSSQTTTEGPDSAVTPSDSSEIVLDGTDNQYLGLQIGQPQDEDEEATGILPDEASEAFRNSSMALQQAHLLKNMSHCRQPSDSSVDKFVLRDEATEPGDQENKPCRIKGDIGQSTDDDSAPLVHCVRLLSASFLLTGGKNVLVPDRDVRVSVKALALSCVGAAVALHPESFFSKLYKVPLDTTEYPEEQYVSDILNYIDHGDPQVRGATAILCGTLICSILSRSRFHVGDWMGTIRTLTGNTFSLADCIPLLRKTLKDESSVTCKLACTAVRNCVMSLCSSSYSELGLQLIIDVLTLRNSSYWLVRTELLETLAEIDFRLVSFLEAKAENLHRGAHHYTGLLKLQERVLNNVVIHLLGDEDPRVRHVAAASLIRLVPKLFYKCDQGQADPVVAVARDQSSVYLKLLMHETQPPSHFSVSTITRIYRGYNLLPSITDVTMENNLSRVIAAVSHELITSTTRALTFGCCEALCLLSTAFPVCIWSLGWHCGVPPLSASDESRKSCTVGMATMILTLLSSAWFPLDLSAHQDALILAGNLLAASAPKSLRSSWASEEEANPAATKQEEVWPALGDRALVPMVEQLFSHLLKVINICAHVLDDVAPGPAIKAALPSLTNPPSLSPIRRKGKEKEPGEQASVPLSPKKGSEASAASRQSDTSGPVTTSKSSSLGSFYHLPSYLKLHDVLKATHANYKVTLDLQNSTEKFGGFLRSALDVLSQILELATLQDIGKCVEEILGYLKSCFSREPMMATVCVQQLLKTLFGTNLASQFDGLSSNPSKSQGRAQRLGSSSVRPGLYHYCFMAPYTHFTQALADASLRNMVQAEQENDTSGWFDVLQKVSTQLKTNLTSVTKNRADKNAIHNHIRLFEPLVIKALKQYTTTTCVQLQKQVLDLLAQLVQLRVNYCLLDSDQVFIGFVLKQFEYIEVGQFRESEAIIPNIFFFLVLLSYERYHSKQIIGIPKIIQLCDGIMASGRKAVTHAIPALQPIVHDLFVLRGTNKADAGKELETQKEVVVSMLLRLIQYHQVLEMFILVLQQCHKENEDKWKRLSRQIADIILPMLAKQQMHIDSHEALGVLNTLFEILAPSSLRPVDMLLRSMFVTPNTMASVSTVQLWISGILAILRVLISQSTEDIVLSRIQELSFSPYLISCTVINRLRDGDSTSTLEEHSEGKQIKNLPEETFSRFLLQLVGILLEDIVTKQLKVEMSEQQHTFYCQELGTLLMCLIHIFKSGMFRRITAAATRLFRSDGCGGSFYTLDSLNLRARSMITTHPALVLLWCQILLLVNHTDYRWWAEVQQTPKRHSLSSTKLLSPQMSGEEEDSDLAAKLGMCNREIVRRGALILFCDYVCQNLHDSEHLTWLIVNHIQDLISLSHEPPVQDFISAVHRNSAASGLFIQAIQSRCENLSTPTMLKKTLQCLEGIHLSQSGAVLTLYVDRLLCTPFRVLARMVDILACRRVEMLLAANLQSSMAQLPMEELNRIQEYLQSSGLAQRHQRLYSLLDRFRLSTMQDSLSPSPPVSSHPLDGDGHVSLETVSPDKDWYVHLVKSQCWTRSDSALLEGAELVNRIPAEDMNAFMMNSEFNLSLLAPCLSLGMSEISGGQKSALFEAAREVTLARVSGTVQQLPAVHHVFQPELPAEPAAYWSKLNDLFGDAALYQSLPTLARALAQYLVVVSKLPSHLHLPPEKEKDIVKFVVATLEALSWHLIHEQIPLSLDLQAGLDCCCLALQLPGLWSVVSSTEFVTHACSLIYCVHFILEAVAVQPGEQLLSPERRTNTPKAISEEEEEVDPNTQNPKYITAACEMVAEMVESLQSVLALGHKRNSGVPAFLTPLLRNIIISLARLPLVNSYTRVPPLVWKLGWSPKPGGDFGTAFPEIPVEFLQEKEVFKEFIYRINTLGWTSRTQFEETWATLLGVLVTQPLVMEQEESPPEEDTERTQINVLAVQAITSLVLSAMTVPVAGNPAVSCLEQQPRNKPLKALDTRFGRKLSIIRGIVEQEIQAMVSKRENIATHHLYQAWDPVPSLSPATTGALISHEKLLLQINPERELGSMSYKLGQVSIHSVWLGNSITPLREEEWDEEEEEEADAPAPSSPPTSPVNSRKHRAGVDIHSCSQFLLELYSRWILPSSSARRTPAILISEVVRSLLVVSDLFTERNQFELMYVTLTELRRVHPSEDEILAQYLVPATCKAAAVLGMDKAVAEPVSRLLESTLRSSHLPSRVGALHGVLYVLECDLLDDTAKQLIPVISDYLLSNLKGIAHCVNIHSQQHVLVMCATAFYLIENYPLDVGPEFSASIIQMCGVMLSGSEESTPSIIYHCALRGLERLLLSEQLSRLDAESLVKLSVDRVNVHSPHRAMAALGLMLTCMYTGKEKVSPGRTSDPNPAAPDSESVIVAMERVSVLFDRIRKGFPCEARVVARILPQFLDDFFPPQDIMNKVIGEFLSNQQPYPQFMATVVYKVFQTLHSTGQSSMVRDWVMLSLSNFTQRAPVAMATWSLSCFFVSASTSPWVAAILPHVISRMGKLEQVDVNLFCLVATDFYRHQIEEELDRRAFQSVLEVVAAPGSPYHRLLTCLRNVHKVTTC
Starred values were filed as active, the others as inactive; i = inactive; . = not tested or not shown. Rows were chosen to be rich in hits. Some 3.5% of all compounds tested hit in one or more screens of this group. No stated cut-off is given here; in the data, active means inhibition above about 50%; inactive means the rest.

SMILES	Pf apPOL inh	mHTT CaM bind
Cc1ccnc(NC(=O)c2cccc(Cl)c2)c1	-6.2	-12.0
OCCCn1c(-c2ccc(Cl)s2)csc1=Nc1ccccc1	19.1	41.0
Cc1ccc(S(=O)(=O)n2nc(C)c(C)c2C)c(C)c1	-1.8	-14.1
Cn1cnc([N+](=O)[O-])c1Sc1nc2ccccc2[nH]1	-0.4	2.0
Cc1cccn2c(=O)c3cc(C(=O)NCc4cccnc4)c(=N)n(Cc4cccnc4)c3nc12	-6.5	2.0
COc1ccc(C)cc1S(=O)(=O)n1nnc2cc(Cl)ccc21	4.4	100.0*
CS(=O)(=O)N1CCCC(OCc2nc(-c3ccccc3)no2)C1 (configuration not stated)	-2.0	-15.2
NC(=NOC(=O)c1csc([N+](=O)[O-])c1)c1ccccn1	-10.8	.
c1ccc(-c2cccc(-c3ccccn3)n2)nc1	.	100.3*
CCOc1cccc2c1OC(c1ccc(OC)c(OC)c1OC)N1N=C(c3ccc(C)o3)CC21 (configuration not stated)	-15.1	61.0*
Cc1ccc(CNc2ccc3c(c2)OCO3)cc1	0.5	100.5*
COc1ccc(S(=O)(=O)N=C2C=C(Nc3ccccc3OC)C(=O)c3ccccc32)cc1	0.2	91.0*
C[N+]1(CC(O)COc2ccc(C34CC5CC(CC(C5)C3)C4)cc2)CCCCCC1 (configuration not stated)	-4.5	90.8*
COc1nc(-n2nc(C)cc2C)nc(-n2nc(C)cc2C)n1	64.0*	-7.8
Cc1ccc(C2CC(C(F)(F)F)n3nc(C(=O)Nc4cccc(CCC#N)c4)cc3N2)cc1 (configuration not stated)	-1.2	18.0
CSc1ncccc1C(=O)N1CCCC1c1nc(-c2ccc(F)cc2F)no1 (configuration not stated)	-9.0	-1.8
COc1ccc(OC)c(NC(=O)N2CCCCCC2c2cccs2)c1 (configuration not stated)	-0.3	24.0
O=C(NCCOc1ccc(-c2ccccn2)nn1)c1ccco1	-8.8	100.3*
COc1ccc(C(=O)N2CCc3c(c(C(=O)NCc4ccccc4)nn3C)C2)cc1OC	-9.9	75.1*
O=C(NCCCn1ccnc1)C(=O)Nc1ccc2c(c1)OCCO2	-2.3	-3.3
CCOC(=O)Oc1ccc2c(=O)c(-c3ccccc3Cl)coc2c1	-3.0	16.0
Cc1cccc(N2C(N)=C(C#N)C(c3cc(Br)cs3)C3=C2CCCC3=O)c1 (configuration not stated)	80.2*	51.0*
COc1ccc(Br)c(/C=C/c2ccc3cccc(O)c3n2)c1	-0.8	65.0*
Cc1ccc(C)c(C2CC(c3ccc(F)cc3)=NN2C(=O)CN2CCOCC2)c1 (configuration not stated)	2.3	50.5*
CC1(C)CC(=O)C2=C(C1)c1c(ccc3ncccc13)NC2c1ccc(Cl)cc1 (configuration not stated)	57.8*	18.0
SMILES	Pf apPOL inh	mHTT CaM bind
O=C(Nc1ccc(F)c(Cl)c1)N1CCN(c2cc(N3CCCCC3)ncn2)CC1	-4.4	-12.0
O=C1CC(c2ccco2)Sc2ccccc2N1Cc1cccc(F)c1 (configuration not stated)	1.7	4.2
Cn1cc(-c2nc(C(=O)NCc3ccc(F)cc3Cl)cs2)c2cccnc21	-4.5	2.1
COc1ccc(C(CC#N)C2CCOC(C)(C)C2)cc1 (configuration not stated)	-2.7	-11.0
CCCn1cnnc1C1CCCN(C(=O)c2ccc(OC)c(F)c2)C1 (configuration not stated)	-3.8	-8.2
CN1/C(=C/c2cccc[n+]2CCO)Sc2ccccc21	-0.7	8.0
O=C(c1c[nH]c2ccccc12)N1CCC2(CC1)NC(=O)N(Cc1ccc(F)cc1)C2=O	-5.1	58.1*
Nc1cc2c(cc1[N+](=O)[O-])OCO2	5.6	9.0
O=C(CN1CCC(c2nc(-c3ccccc3)no2)CC1)NC1CCCCC1	-1.1	-2.5
COc1cc(NCc2cc(OC)c(O)c([N+](=O)[O-])c2)cc(OC)c1	2.7	64.7*
Cc1cc(N2CCCCC2)nc2ccc(NC(=O)/C=C/c3cccs3)cc12	-5.4	33.0
COc1ccc(C2SCCN2C(=O)c2ccccc2C(=O)O)cc1Br (configuration not stated)	-0.3	5.0
Oc1ccc(Nc2nc(-c3ccc(Cl)c(Cl)c3)cs2)cc1	-4.2	98.0*
Cc1nc(C)c(-c2ccc(=O)n(CCNC(=O)CSc3nnnn3C)n2)s1	-3.6	-17.4
Cc1cc(C)c(-c2noc(C)n2)c(NC(=O)c2cccc(Cl)c2)n1	1.9	0.3
c1ccc(CN2CCCCC2c2nc(-c3ccncc3)no2)cc1 (configuration not stated)	-3.5	-11.5
COc1ccccc1NC(=O)Nc1ccc(Cl)c(Cl)c1	-4.6	-5.2
Cc1ccc2c(Nc3ccc(C)c(F)c3)c(C(=O)N3CCOCC3)cnc2n1	-2.6	-0.9
Cc1ccc(OS(=O)(=O)c2cc(Cl)sc2Cl)c([N+](=O)[O-])n1	4.4	.
Clc1ccc(C2=NN3C(C2)c2ccccc2OC3c2ccco2)cc1 (configuration not stated)	-2.1	87.0*
C=C[C@H](CC(C)C)N(Cc1ccccc1)S(=O)(=O)N(Cc1ccc(OC)cc1)[C@H](C=C)CC(C)C	-1.4	-16.3
CC(=O)N1CCN(C(=O)C(C)N2CCN(c3ccccc3)CC2)CC1 (configuration not stated)	-0.1	2.5
CC(C)NC(=O)c1ccc(-c2cncnc2)nc1	-2.0	0.8
Cc1ccc(NC(=O)Cc2nc(-c3cccnc3)n[nH]2)cc1	0.2	-2.8
CCCOc1ccc(-c2[nH]ncc2Oc2ccccc2)c(O)c1	-3.7	80.0*
SMILES	Pf apPOL inh	mHTT CaM bind
COCCCNC(=O)c1ccc(Cl)c(NC(=O)Nc2ccc(Cl)c(Cl)c2)c1	-12.5	52.0*
CCc1nc(C2CCN(C(=O)c3ccsc3)CC2)n[nH]1	-2.9	-9.5
O=C(Nc1nnc2n1CCS2)c1ccc(F)c(F)c1	-12.1	40.9
COc1ccc(-c2cn3ccn(-c4ccc(F)cc4)c(=O)c3n2)cc1	0.2	-7.9
Cc1nnsc1C(=O)N(Cc1ccccc1)c1nc2c(Cl)cccc2s1	-2.4	-30.9
COc1ccc(N2CCN(C(=O)c3cn(-c4ccc(Cl)cc4)c(=O)c4ccccc34)CC2)cc1	-7.9	36.0
CC(=O)N(CN1C(=O)c2ccc([N+](=O)[O-])cc2C1=O)c1ccc(F)cc1	3.1	23.0
CON=C1CC(c2ccccc2)Oc2ccccc21 (configuration not stated)	-0.6	.
O=C(CN1CCN(c2ccc(F)c(F)c2)C1=O)N1CCN(c2ccccn2)CC1	-0.9	-7.5
NCc1cccc(Oc2ccccc2)c1	-13.1	-4.9
COc1ccc(OC)c(-c2c(C)c3cc(OCC(=O)OC(C)C)ccc3oc2=O)c1	-10.3	4.7
CCCC(=O)N1CCc2cc(OC)c(OC)cc2C1COc1ccc(OC)cc1 (configuration not stated)	-0.5	6.8
Cc1cc(Br)ccc1N1CCC(C(=O)NC(C)(C)C)C1=O (configuration not stated)	-0.8	-0.8
Cc1cccc(NC(=O)N2CCCC(CCC(=O)NCc3ccc(N(C)C)cc3)C2)c1 (configuration not stated)	-2.1	22.6
COc1ccc(/C=C2\CC/C(=C\c3ccc(OC)c(OC)c3)C2=O)cc1OC	0.0	10.0
Cc1ccc(S(=O)(=O)N2CCC(=O)N([C@H](COCc3cccc(Cl)c3)Cc3ccccc3)CC2)cc1	-4.9	19.5
CC1=NN(c2ccccc2)C(=O)/C1=C/c1ccccc1F	-3.9	32.0
